Test results from publication PMC7862700, “An all-to-all approach to the identification of sequence-specific readers for epigenetic DNA modifications on cytosine”.

Tests used:
Experiment in all cases: DAPPL (digital affinity profiling via proximity ligation, sequencing); 10 mM Tris-HCl pH 7.5, 50 mM NaCl, 1 mM DTT, 4% glycerol, room temperature, 30 min; GST-TFs on glutathione beads, 16-mer random dsDNA library, 0.1% formaldehyde crosslink after washing; high values mean tight binding
FEV = target: T1, FEV (Homo sapiens, UniProt Q99581 1-238); settings: protein: recombinant; tags: N-terminal GST; dsDNA, one strand shown
T1 sequence: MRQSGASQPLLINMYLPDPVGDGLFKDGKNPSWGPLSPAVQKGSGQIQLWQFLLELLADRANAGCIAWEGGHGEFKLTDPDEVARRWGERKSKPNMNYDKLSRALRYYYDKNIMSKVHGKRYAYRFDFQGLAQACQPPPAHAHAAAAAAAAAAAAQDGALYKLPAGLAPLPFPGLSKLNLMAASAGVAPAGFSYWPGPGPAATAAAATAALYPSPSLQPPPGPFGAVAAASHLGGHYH
Procedure, shortened: (§1)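 Beads coated with glutathione captured GST-fused human transcription factors that had been expressed in yeast, and the factors were then given DNA barcodes and pooled with a tag-only sample. The pools were incubated with 200 nmole of a random double-stranded 16-mer DNA library in Tris/NaCl/DTT/glycerol buffer for 30 min at room temperature, washed, crosslinked with 0.1% formaldehyde and proximity-ligated with BsaI/T4 ligase at 37 °C for 1 h. PCR amplification and Illumina NextSeq500 sequencing came last. Binding signal is each hexamer's read frequency for a factor divided by its frequency for the tag-only sample.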

ETV5 = ETV5 (Homo sapiens, UniProt P41161 1-510); settings: protein: recombinant; tags: N-terminal GST; dsDNA, one strand shown
Procedure, shortened: as §1

HSF1 = HSF1 (Homo sapiens, UniProt Q00613 1-529); settings: protein: recombinant; tags: N-terminal GST; chain copies: 3; dsDNA, one strand shown
Procedure, shortened: as §1

SPIC = target: T2, SPIC (Homo sapiens, UniProt Q8N5J4 1-248); settings: protein: recombinant; tags: N-terminal GST; dsDNA, one strand shown
T2 sequence: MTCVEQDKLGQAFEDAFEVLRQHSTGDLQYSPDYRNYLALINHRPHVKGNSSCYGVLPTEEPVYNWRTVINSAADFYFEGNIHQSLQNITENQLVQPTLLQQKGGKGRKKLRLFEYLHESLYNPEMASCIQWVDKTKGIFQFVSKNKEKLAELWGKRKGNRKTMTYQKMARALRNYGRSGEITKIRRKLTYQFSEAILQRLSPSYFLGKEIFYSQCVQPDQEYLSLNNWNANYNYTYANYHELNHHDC
Procedure, shortened: as §1

ELF4 = ELF4 (Homo sapiens, UniProt Q99607 1-663); settings: protein: recombinant; tags: N-terminal GST; dsDNA, one strand shown
Procedure, shortened: as §1

ELK4 = target: T3, ELK4 (Homo sapiens, UniProt P28324-2 1-405); settings: protein: recombinant; tags: N-terminal GST; dsDNA, one strand shown
T3 sequence: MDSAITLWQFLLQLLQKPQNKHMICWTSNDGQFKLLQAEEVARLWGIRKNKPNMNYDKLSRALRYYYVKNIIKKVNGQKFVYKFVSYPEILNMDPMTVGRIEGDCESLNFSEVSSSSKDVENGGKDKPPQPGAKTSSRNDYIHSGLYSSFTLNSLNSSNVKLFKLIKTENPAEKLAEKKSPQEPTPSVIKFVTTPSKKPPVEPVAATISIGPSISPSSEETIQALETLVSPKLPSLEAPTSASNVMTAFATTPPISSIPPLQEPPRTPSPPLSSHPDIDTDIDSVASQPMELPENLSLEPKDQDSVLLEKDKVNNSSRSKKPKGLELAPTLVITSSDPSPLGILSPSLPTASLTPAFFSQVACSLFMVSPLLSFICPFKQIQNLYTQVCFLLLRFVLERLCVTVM
Procedure, shortened: as §1

ETV2 = target: T4, ETV2 (Homo sapiens, UniProt O00321 1-342); settings: protein: recombinant; tags: N-terminal GST; dsDNA, one strand shown
T4 sequence: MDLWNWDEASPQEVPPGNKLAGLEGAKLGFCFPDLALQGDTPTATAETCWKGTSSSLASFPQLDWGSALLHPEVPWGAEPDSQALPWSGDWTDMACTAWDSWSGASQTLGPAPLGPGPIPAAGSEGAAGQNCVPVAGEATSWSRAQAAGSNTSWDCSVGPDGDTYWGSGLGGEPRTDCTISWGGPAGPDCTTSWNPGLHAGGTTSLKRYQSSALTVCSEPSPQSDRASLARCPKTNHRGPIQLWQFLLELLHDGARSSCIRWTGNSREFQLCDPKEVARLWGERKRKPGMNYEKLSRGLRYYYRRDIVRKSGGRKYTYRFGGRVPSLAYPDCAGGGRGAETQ
Procedure, shortened: as §1

ELF3 = target: T5, ELF3 (Homo sapiens, UniProt P78545 1-371); settings: protein: recombinant; tags: N-terminal GST; dsDNA, one strand shown
T5 sequence: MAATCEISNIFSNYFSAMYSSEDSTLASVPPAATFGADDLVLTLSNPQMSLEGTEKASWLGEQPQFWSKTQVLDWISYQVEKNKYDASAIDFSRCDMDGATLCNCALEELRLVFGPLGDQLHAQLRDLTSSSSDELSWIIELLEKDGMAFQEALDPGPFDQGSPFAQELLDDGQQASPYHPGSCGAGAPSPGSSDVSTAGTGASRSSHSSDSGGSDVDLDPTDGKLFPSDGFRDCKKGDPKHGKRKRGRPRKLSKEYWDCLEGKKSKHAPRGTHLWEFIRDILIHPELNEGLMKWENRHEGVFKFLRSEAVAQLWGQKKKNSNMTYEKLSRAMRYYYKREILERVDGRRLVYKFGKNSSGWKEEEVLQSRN
Procedure, shortened: as §1

CRX = CRX (Homo sapiens, UniProt O43186 1-299); settings: protein: recombinant; tags: N-terminal GST; dsDNA, one strand shown
Procedure, shortened: as §1

ETV1 = ETV1 (Homo sapiens, UniProt P50549 1-477); settings: protein: recombinant; tags: N-terminal GST; dsDNA, one strand shown
Procedure, shortened: as §1

ERF = target: T6, ERF (Homo sapiens, UniProt P50548 1-548); settings: protein: recombinant; tags: N-terminal GST; dsDNA, one strand shown
T6 sequence: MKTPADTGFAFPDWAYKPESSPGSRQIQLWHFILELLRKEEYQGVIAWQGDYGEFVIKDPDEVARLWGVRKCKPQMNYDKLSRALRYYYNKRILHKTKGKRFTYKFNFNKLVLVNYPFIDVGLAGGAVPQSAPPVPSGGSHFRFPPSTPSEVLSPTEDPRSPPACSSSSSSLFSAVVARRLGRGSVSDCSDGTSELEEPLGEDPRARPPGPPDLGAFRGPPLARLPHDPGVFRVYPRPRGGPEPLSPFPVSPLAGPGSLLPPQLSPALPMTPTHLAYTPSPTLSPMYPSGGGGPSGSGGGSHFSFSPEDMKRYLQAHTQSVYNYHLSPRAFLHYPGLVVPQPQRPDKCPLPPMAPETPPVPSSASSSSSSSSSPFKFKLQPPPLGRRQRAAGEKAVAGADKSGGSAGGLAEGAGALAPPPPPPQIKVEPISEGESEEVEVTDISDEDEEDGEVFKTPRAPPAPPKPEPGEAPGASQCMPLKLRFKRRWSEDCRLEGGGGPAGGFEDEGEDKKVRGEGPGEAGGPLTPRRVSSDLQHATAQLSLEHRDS
Procedure, shortened: as §1

ETV3L = target: T7, ETV3L (Homo sapiens, UniProt Q6ZN32 1-361); settings: protein: recombinant; tags: N-terminal GST; dsDNA, one strand shown
T7 sequence: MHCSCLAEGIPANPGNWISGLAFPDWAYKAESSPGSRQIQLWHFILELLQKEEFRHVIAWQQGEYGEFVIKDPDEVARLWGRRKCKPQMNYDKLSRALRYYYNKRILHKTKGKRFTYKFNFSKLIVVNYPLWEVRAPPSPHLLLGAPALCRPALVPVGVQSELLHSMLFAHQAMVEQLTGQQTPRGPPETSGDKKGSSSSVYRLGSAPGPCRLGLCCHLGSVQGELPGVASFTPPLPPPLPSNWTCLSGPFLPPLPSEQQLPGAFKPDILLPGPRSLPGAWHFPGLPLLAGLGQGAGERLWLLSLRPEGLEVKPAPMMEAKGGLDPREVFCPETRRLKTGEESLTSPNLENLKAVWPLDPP
Procedure, shortened: as §1

ETS2 = target: T8, ETS2 (Homo sapiens, UniProt P15036 1-469); settings: protein: recombinant; tags: N-terminal GST; dsDNA, one strand shown
T8 sequence: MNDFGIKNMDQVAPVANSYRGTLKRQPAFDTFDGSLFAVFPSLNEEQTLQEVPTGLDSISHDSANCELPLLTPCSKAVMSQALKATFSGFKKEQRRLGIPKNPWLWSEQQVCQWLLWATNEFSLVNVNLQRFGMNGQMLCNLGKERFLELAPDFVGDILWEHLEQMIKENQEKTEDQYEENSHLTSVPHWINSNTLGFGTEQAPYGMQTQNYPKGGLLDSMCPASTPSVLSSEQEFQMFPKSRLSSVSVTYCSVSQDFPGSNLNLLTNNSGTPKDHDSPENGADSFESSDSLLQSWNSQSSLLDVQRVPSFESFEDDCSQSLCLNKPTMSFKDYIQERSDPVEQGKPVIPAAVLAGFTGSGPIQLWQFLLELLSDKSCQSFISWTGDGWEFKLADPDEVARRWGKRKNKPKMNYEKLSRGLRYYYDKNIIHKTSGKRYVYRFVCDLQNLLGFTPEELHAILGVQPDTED
Procedure, shortened: as §1

SPDEF = target: T9, SPDEF (Homo sapiens, UniProt O95238 1-335); settings: protein: recombinant; tags: N-terminal GST; dsDNA, one strand shown
T9 sequence: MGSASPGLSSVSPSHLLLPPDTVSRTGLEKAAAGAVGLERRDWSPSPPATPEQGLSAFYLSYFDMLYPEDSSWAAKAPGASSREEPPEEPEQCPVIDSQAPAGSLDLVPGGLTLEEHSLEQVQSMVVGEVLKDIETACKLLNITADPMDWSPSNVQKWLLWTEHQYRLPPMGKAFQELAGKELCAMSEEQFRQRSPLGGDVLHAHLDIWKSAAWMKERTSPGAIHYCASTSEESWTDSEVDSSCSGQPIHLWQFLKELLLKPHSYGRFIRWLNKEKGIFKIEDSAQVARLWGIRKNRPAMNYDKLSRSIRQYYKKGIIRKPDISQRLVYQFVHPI
Procedure, shortened: as §1

ETV7 = target: T10, ETV7 (Homo sapiens, UniProt Q9Y603 1-341); settings: protein: recombinant; tags: N-terminal GST; dsDNA, one strand shown
T10 sequence: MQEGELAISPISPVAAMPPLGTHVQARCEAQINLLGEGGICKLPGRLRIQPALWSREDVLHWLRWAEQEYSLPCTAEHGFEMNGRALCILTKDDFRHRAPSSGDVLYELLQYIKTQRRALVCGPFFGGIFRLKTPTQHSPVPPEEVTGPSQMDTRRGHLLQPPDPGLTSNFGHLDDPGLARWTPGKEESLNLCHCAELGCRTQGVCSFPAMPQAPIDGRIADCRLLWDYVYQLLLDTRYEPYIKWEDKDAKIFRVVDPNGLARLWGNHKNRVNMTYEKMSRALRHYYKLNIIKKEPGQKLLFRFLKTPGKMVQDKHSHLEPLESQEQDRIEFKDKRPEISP
Procedure, shortened: as §1

ELF5 = target: T11, ELF5 (Homo sapiens, UniProt Q9UKW6-2 1-255); settings: protein: recombinant; tags: N-terminal GST; dsDNA, one strand shown
T11 sequence: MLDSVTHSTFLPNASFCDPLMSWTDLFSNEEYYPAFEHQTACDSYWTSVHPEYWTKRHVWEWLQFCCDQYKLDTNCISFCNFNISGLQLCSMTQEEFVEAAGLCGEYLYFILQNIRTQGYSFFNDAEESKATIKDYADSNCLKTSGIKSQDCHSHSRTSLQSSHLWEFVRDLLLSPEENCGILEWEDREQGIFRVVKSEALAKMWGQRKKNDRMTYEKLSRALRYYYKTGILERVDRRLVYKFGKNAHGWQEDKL
Procedure, shortened: as §1

ETV3 = target: T12, ETV3 (Homo sapiens, UniProt P41162-2 1-143); settings: protein: recombinant; tags: N-terminal GST; dsDNA, one strand shown
T12 sequence: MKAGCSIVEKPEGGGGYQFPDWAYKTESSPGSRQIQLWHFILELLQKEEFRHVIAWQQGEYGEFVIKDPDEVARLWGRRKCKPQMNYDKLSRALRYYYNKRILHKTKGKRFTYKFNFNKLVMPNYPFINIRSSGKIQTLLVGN
Procedure, shortened: as §1

ETV6 = ETV6 (Homo sapiens, UniProt P41212 1-452); settings: protein: recombinant; tags: N-terminal GST; dsDNA, one strand shown
Procedure, shortened: as §1

ETV5, sequence (P41161 whole entry): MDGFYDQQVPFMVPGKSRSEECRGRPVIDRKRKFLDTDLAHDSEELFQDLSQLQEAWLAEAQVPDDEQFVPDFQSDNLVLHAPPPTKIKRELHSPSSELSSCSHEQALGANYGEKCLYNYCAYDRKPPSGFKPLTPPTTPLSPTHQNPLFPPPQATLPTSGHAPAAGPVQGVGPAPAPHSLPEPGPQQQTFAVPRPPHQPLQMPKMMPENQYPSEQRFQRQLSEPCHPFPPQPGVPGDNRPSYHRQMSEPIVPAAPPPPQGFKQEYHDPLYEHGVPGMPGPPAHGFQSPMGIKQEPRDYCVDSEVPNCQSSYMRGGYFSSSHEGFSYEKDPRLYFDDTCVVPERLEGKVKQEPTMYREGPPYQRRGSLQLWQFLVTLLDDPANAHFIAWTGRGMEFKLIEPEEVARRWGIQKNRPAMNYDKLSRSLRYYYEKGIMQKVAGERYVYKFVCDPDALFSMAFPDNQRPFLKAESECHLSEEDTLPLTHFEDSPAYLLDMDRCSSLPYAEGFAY
HSF1, sequence (Q00613 whole entry): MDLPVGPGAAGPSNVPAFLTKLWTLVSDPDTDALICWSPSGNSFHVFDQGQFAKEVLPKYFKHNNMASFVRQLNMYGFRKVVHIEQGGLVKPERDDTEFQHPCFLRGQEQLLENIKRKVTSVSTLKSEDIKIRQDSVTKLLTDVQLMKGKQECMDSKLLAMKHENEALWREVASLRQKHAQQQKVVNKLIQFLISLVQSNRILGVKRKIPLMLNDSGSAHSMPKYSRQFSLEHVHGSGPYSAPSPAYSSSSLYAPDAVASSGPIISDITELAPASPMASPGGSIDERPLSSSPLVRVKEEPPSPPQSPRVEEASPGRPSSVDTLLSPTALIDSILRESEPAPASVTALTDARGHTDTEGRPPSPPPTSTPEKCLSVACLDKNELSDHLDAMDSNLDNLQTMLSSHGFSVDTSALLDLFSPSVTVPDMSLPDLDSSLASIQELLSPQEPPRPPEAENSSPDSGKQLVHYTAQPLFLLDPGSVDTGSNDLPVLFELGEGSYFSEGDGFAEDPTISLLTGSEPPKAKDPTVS
ETV6, sequence (P41212 whole entry): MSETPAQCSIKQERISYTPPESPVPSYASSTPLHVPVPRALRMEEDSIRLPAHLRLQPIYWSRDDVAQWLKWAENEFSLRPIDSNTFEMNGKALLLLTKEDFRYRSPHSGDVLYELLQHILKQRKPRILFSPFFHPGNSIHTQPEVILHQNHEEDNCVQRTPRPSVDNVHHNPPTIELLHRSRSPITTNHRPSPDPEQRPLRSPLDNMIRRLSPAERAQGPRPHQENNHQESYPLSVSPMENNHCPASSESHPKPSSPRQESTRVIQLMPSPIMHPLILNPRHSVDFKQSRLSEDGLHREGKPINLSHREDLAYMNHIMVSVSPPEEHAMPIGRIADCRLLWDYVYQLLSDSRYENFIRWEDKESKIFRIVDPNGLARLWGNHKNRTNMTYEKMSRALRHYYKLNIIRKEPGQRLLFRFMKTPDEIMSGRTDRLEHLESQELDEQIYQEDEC
CRX, sequence (O43186 whole entry): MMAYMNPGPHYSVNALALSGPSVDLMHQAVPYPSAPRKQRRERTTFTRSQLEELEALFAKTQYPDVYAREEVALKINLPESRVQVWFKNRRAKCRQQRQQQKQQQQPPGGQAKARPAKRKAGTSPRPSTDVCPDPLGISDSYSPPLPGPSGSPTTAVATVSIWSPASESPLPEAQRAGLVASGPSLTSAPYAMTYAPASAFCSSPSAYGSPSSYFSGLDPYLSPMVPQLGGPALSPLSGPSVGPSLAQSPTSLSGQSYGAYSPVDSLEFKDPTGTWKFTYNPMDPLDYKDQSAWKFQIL
ELF4, sequence (Q99607 whole entry): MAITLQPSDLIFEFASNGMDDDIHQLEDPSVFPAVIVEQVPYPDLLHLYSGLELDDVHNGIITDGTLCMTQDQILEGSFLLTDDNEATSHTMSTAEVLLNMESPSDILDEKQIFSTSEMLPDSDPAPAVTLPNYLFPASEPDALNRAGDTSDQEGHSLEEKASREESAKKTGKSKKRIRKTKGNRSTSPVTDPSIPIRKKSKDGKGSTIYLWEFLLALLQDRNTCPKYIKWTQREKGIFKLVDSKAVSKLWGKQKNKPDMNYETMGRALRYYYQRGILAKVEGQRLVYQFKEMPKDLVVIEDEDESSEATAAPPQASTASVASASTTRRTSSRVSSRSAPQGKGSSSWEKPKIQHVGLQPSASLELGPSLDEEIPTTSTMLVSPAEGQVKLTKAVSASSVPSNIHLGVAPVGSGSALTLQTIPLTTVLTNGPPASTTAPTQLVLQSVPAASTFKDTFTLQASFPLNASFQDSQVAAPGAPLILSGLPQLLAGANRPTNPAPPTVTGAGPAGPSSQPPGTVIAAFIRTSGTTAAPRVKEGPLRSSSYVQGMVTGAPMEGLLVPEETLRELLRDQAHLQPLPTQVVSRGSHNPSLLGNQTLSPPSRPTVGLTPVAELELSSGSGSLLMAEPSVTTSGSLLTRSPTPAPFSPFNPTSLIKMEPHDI
ETV1, sequence (P50549 whole entry): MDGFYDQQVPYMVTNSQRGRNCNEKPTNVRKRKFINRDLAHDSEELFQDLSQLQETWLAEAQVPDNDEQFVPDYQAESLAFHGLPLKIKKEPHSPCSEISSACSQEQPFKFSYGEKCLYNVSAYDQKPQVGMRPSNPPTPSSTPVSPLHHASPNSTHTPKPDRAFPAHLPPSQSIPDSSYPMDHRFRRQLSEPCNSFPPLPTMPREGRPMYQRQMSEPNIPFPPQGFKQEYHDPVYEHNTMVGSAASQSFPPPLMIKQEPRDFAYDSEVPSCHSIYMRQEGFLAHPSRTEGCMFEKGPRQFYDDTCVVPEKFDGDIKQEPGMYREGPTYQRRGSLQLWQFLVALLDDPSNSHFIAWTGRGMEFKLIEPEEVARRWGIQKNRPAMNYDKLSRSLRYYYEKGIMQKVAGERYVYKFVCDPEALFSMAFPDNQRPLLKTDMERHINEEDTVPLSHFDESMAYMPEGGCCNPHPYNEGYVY

Question: Which binding signal (FEV) does the source give for CAAAAC here?
Answer: 1.3 fold enrichment (6-mer frequency, TF over GST control)

Question: And the binding signal (ETV5)?
Answer: 1.26 fold enrichment (6-mer frequency, TF over GST control)

Question: What about the binding signal (HSF1) of the same sequence?
Answer: 1.05 fold enrichment (6-mer frequency, TF over GST control)

Question: And the binding signal (SPIC)?
Answer: 1.23 fold enrichment (6-mer frequency, TF over GST control)

Question: And the binding signal (ELF4)?
Answer: 1.34 fold enrichment (6-mer frequency, TF over GST control)

Question: And the binding signal (ELK4)?
Answer: 1.28 fold enrichment (6-mer frequency, TF over GST control)

Question: And the binding signal (ETV2)?
Answer: 1.24 fold enrichment (6-mer frequency, TF over GST control)

Question: What about the binding signal (ELF3) of the same sequence?
Answer: 1.28 fold enrichment (6-mer frequency, TF over GST control)

Question: And the binding signal (CRX)?
Answer: 1.02 fold enrichment (6-mer frequency, TF over GST control)

Question: What about the binding signal (ETV1) of the same sequence?
Answer: 1.2 fold enrichment (6-mer frequency, TF over GST control)

Question: What about the binding signal (ERF) of the same sequence?
Answer: 1.28 fold enrichment (6-mer frequency, TF over GST control)

Question: What about the binding signal (ETV3L) of the same sequence?
Answer: 1.27 fold enrichment (6-mer frequency, TF over GST control)

Question: What about the binding signal (ETS2) of the same sequence?
Answer: 1.27 fold enrichment (6-mer frequency, TF over GST control)

Question: What about the binding signal (SPDEF) of the same sequence?
Answer: 1.23 fold enrichment (6-mer frequency, TF over GST control)

Question: What about the binding signal (ETV7) of the same sequence?
Answer: 1.23 fold enrichment (6-mer frequency, TF over GST control)

Question: What about the binding signal (ELF5) of the same sequence?
Answer: 1.25 fold enrichment (6-mer frequency, TF over GST control)

Question: What about the binding signal (ETV3) of the same sequence?
Answer: 1.18 fold enrichment (6-mer frequency, TF over GST control)

Question: And the binding signal (ETV6)?
Answer: 1.33 fold enrichment (6-mer frequency, TF over GST control)
